In PubChem BioAssay (Tox21):
Results filed as inconclusive are left out. Active and inactive are the calls of the source. Calls follow the shape of the full dose curve.

test: qHTS assay to identify small molecule agonists or antagonists of the thyroid stimulating hormone receptor (TSHR) signaling pathway - wild type cell line counter screen (AID 1259384); settings: HEK293 wild type, cAMP HTRF counter-screen; series mostly up to 92.4 µM
Description: U.S. Tox21 Program National Center for Advancing Translational Sciences [NCATS] NIH Chemical Genomics Center [NCGC] U.S. Environmental Protection Agency [EPA] National Institutes of Environmental Health Sciences [NIEHS] National Toxicology Program [NTP] U.S. Food and Drug Administration [FDA] Tox21 Assay Overview: TSHR is the receptor for thyrotropin (thyroid stimulating hormone or TSH), a member of the glycoprotein hormone family. TSH is released by the anterior pituitary gland and is the main regulator of thyroid gland growth and development. Upon binding circulating thyrotropin, a G-protein signal cascade activates adenylyl cyclase and […] cAMP concentration is increased. cAMP is a key second messenger involved extensively in cellular signal transduction pathways associated with the majority of G-protein coupled receptors (GPCRs). The activation of these GPCRs by neurotransmitters, lipids, nucleotides, peptides and hormones results in the activation or the inhibition of plasma membrane-bound adenylate cyclase through heterotrimeric G-proteins. A cell-based TSHR-Hek293 assay can be used to identify TSHR agonists. To eliminate the false positive compounds identified from screening a cell-based TSHR-Hek293 cell line, cAMP assay in a wild type Hek293 cells was used as a counter screening.
Tox21 Assay Protocol Summary: Hek293 cells (wild type) were dispensed at 800 cells/4 uL/well in 1536-well white plates using a Multidrop dispenser. After the assay plates were incubated at a 37 C/5% CO2 incubator for 18 hrs, 23 nL of compounds dissolved in DMSO, positive controls or DMSO only was transferred to the assay plate by a pin tool, followed by 1 ul medium containing Ro20-1724. After 30 min of incubation at room temperature, 2.5 ul/well of cAMP-d2 and 2.5 ul/well of anti-cAMP-cryptate were added respectively into the assay plates using a Flying Reagent Dispenser. The plates were incubated at room temperature for 1 hr. The fluorescence intensity in the plates was measured using an Envision plate reader. Each test compound was measured at 15 concentrations and in triplicates.

Q: For CSCCCN=C=S, which outcome is on record?
A: inactive

Q: With O=c1[nH]c2ccccc2n1CCCN1CCC(n2c(=O)[nH]c3cc(Cl)ccc32)CC1 as the compound, how does the outcome read?
A: inactive

Q: Which outcome does the source give for COc1ccc([N+](=O)[O-])cc1O here?
A: inactive

Q: Which outcome does the source give for Cc1ccc(OP(=O)(Oc2ccccc2)Oc2ccccc2)cc1 here?
A: inactive

Q: With CC(C)CCCCCCCOP(=O)(Oc1ccccc1)Oc1ccccc1 as the compound, how does the outcome read?
A: inactive

Q: With Nc1ccc([N+](=O)[O-])cc1Cl as the compound, how does the outcome read?
A: inactive

Q: With CCCCCCCCCCCCCCCCCCn1cc[n+](C)c1 as the compound, how does the outcome read?
A: inactive

Q: Which outcome does the source give for ClCCN1CCOCC1 here?
A: inactive

Q: With Cn1cc(C2=C(c3cn(C4CCN(Cc5ccccn5)CC4)c4ccccc34)C(=O)NC2=O)c2ccccc21 as the compound, how does the outcome read?
A: inactive

Q: With N#CNC#N as the compound, how does the outcome read?
A: inactive

Q: Which outcome does the source give for BrCC(Br)c1ccccc1 (stereo not given) here?
A: inactive

Q: For N#C/C=C/C#N, which outcome is on record?
A: inactive

Q: For COc1ccc(OC)c(CC(C)N)c1 (stereo not given), which outcome is on record?
A: inactive

Q: Which outcome does the source give for COP(=O)(CCC(=O)NCO)OC here?
A: inactive

Q: With Cn1[nH]nnc1=S as the compound, how does the outcome read?
A: inactive

Q: Which outcome does the source give for O=[N+]([O-])O.O=[N+]([O-])O.[Cd] here?
A: inactive

Q: With COP(N)(=S)OC as the compound, how does the outcome read?
A: inactive

Q: For Cc1ccc(C(=O)Cl)cc1, which outcome is on record?
A: inactive

Q: For O=C(O)c1cc[c]([Hg][Cl])cc1, which outcome is on record?
A: inactive

Q: With CCCCCCCCCBr as the compound, how does the outcome read?
A: inactive

Q: With CCOCCOC(C)=O as the compound, how does the outcome read?
A: inactive

Q: Which outcome does the source give for CN(CCCC(O)c1cccnc1)N=O (stereo not given) here?
A: inactive

Q: With N#Cc1c(-c2ccc(Cl)cc2)[nH]c(C(F)(F)F)c1Br as the compound, how does the outcome read?
A: inactive

Q: For COCC(=O)N(c1c(C)cccc1C)[C@H](C)C(=O)OC, which outcome is on record?
A: inactive

Q: For COS(=O)(=O)c1ccc(C)cc1, which outcome is on record?
A: inactive

Q: With C=CC(=O)OCCCCOC(=O)C=C as the compound, how does the outcome read?
A: inactive

Q: Which outcome does the source give for N#CCCC(Br)(C#N)CBr (stereo not given) here?
A: inactive

Q: With O=C(NC(=O)c1c(F)cccc1F)Nc1cc(Cl)c(OC(F)(F)C(F)F)c(Cl)c1 as the compound, how does the outcome read?
A: inactive

Q: Which outcome does the source give for Clc1ccc(CSC(Cn2ccnc2)c2ccc(Cl)cc2Cl)cc1 (stereo not given) here?
A: inactive

Q: For CS(=O)(=O)c1ccc(C(=O)C2C(=O)CCCC2=O)c([N+](=O)[O-])c1, which outcome is on record?
A: inactive

Q: With O=[N+]([O-])c1cc(Cl)ccc1Cl as the compound, how does the outcome read?
A: inactive

Q: Which outcome does the source give for Cc1cc(C(C)(C)c2cc(C)c(O)c(C)c2)cc(C)c1O here?
A: inactive

Q: With O=C(Cl)c1ccc(Cl)cc1 as the compound, how does the outcome read?
A: inactive

Q: Which outcome does the source give for CCCCCCCCCCCCCN1CC(C)OC(C)C1 (stereo not given) here?
A: inactive

Q: Which outcome does the source give for C[C@H]1CC[C@@H]2[C@@H](C)[C@H]3[C@H](C[C@H]4[C@@H]5CC=C6CC(O[C@@H]7O[C@H](CO)[C@H](O)[C@H](O[C@@H]8O[C@H](CO)[C@@H](O)[C@H](O)[C@H]8O)[C@H]7O[C@H]7O[C@@H](C)[C@H](O)[C@@H](O)[C@H]7O)CC[C@]6(C)[C@H]5CC[C@]34C)N2C1 (stereo not given in full) here?
A: inactive

Q: With C=CC(=O)OCC(COC(=O)C=C)(COC(=O)C=C)COC(=O)C=C as the compound, how does the outcome read?
A: inactive

Q: For CN(C)[C@@H]1C(=O)C(C(N)=O)=C(O)[C@@]2(O)C(=O)C3=C(O)c4c(O)ccc(Cl)c4[C@@](C)(O)[C@H]3C[C@@H]12, which outcome is on record?
A: inactive

Q: Which outcome does the source give for CCc1cc(C)cc(CC)c1-c1c(OC(=O)C(C)(C)C)n2n(c1=O)CCOCC2 here?
A: inactive

Q: With O=C(CCCN1CCC2(CC1)C(=O)NCN2c1ccccc1)c1ccc(F)cc1 as the compound, how does the outcome read?
A: inactive

Q: With Fc1cccc(Cl)c1CCl as the compound, how does the outcome read?
A: inactive
